Results from PubChem BioAssay AID1159580 (chemical genetic matrix, 2015).
Out of some 5,500 compounds screened, about 2,000 (36%) were called active. About 18% were inconclusive and are not listed. The list shows a part of the results. Values without a mark were called inactive. No stated cut-off is given here; in the data, active means normalized growth mostly below about 0.91 (no sharp cut-off); inconclusive means no clear call, values can overlap the other calls; inactive means mostly above about 0.92.

Experiment: chemical genetic growth profiling, strain panel (AID 1159580);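 further: tested at 20 µM; growth read once vehicle control cultures reached saturation at 30 °C; 1 = growth at the plate median or of vehicle wells; lower values mean less growth of the strain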
Details: S. cerevisiae deletion strains, growth OD
[1] = locus YAL040C, strain CLN3, hits give low values
[2] = locus YCL061C, strain MRC1 (second series), hits give low values
[3] = locus YDR363W, strain ESC2, hits give low values
[4] = locus YER002W, strain NOP16, hits give low values
[5] = locus YMR307W, strain GAS1, hits give low values
[6] = locus YNL128W, strain TEP1, hits give low values
[7] = locus YNL175C, strain NOP13, hits give low values
[8] = locus YNL197C, strain WHI3, hits give low values
[9] = locus YNL224C, strain SQS1, hits give low values
[10] = locus YOR083W, strain WHI5 (second series), hits give low values

SMILES | normalized growth [1] | normalized growth [2] | normalized growth (locus YDR150W, strain NUM1, hits give low values) | normalized growth [3] | normalized growth [4] | normalized growth (locus YGR229C, strain SMI1, hits give low values) | normalized growth (locus YJR075W, strain HOC1, hits give low values) | normalized growth [5] | normalized growth [6] | normalized growth (locus YNL153C, strain GIM3, hits give low values) | normalized growth [7] | normalized growth [8] | normalized growth [9] | normalized growth (locus YNL322C, strain KRE1, hits give low values) | normalized growth [10] | normalized growth (locus YPL055C, strain LGE1, hits give low values) | normalized growth (locus YAL013W, strain DEP1, hits give low values) | normalized growth (locus YGR078C, strain PAC10, hits give low values) | normalized growth (locus YMR263W, strain SAP30, hits give low values)
Cc1c(C)c2c(c(C)c1O)CCC(C)(CN1CCN(c3cc(N4CCCC4)nc(N4CCCC4)n3)CC1)O2 (centres undefined) | 0.579 (active) | 0.993 | 0.997 | 0.96 | 1.15 [resistant] (active) | 0.944 | 0.959 | 1 | 1.07 | 0.995 | 1.09 [resistant] (active) | 1.08 | 1.07 | 0.961 | 1.04 | 0.891 |  |  | 
C[C@]12C=CC(=O)C=C1CC[C@@H]1C2=CC[C@]2(C)[C@@H](C(=O)CN3CCN(c4cc(N5CCCC5)nc(N5CCCC5)n4)CC3)CC[C@@H]12 | 0.998 | 0.976 |  | 0.964 | 1.01 |  |  | 0.998 | 1.03 |  | 1.02 | 1.04 | 1.01 |  | 1.01 |  | 0.97 | 0.995 | 0.993
